Assay outcomes from PubChem.
Pf apPOL inh: Pf-apPOL inhibitors, biochemical, fluorescence; Plasmodium falciparum apicoplast DNA polymerase (apPOL); Recombinant Pf-apPOL, molecular beacon fluorescence, 1.5 h; inhibition, % at 10 µM; 210,000 compounds, 0.25% hits
mHTT CaM bind: mutant huntingtin-calmodulin interaction inhibitors – biochemical, AlphaScreen, primary screen; P42858; AlphaScreen His-mHTT/GST-CaM binding, luminescence; inhibition, % at 15 µM; 190,000 compounds, 3.6% hits; AID 1671202, 2021;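 further: 0% = both proteins with DMSO and 100% = one protein alone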
Target sequence (P42858 whole entry, looked up, stated change not applied): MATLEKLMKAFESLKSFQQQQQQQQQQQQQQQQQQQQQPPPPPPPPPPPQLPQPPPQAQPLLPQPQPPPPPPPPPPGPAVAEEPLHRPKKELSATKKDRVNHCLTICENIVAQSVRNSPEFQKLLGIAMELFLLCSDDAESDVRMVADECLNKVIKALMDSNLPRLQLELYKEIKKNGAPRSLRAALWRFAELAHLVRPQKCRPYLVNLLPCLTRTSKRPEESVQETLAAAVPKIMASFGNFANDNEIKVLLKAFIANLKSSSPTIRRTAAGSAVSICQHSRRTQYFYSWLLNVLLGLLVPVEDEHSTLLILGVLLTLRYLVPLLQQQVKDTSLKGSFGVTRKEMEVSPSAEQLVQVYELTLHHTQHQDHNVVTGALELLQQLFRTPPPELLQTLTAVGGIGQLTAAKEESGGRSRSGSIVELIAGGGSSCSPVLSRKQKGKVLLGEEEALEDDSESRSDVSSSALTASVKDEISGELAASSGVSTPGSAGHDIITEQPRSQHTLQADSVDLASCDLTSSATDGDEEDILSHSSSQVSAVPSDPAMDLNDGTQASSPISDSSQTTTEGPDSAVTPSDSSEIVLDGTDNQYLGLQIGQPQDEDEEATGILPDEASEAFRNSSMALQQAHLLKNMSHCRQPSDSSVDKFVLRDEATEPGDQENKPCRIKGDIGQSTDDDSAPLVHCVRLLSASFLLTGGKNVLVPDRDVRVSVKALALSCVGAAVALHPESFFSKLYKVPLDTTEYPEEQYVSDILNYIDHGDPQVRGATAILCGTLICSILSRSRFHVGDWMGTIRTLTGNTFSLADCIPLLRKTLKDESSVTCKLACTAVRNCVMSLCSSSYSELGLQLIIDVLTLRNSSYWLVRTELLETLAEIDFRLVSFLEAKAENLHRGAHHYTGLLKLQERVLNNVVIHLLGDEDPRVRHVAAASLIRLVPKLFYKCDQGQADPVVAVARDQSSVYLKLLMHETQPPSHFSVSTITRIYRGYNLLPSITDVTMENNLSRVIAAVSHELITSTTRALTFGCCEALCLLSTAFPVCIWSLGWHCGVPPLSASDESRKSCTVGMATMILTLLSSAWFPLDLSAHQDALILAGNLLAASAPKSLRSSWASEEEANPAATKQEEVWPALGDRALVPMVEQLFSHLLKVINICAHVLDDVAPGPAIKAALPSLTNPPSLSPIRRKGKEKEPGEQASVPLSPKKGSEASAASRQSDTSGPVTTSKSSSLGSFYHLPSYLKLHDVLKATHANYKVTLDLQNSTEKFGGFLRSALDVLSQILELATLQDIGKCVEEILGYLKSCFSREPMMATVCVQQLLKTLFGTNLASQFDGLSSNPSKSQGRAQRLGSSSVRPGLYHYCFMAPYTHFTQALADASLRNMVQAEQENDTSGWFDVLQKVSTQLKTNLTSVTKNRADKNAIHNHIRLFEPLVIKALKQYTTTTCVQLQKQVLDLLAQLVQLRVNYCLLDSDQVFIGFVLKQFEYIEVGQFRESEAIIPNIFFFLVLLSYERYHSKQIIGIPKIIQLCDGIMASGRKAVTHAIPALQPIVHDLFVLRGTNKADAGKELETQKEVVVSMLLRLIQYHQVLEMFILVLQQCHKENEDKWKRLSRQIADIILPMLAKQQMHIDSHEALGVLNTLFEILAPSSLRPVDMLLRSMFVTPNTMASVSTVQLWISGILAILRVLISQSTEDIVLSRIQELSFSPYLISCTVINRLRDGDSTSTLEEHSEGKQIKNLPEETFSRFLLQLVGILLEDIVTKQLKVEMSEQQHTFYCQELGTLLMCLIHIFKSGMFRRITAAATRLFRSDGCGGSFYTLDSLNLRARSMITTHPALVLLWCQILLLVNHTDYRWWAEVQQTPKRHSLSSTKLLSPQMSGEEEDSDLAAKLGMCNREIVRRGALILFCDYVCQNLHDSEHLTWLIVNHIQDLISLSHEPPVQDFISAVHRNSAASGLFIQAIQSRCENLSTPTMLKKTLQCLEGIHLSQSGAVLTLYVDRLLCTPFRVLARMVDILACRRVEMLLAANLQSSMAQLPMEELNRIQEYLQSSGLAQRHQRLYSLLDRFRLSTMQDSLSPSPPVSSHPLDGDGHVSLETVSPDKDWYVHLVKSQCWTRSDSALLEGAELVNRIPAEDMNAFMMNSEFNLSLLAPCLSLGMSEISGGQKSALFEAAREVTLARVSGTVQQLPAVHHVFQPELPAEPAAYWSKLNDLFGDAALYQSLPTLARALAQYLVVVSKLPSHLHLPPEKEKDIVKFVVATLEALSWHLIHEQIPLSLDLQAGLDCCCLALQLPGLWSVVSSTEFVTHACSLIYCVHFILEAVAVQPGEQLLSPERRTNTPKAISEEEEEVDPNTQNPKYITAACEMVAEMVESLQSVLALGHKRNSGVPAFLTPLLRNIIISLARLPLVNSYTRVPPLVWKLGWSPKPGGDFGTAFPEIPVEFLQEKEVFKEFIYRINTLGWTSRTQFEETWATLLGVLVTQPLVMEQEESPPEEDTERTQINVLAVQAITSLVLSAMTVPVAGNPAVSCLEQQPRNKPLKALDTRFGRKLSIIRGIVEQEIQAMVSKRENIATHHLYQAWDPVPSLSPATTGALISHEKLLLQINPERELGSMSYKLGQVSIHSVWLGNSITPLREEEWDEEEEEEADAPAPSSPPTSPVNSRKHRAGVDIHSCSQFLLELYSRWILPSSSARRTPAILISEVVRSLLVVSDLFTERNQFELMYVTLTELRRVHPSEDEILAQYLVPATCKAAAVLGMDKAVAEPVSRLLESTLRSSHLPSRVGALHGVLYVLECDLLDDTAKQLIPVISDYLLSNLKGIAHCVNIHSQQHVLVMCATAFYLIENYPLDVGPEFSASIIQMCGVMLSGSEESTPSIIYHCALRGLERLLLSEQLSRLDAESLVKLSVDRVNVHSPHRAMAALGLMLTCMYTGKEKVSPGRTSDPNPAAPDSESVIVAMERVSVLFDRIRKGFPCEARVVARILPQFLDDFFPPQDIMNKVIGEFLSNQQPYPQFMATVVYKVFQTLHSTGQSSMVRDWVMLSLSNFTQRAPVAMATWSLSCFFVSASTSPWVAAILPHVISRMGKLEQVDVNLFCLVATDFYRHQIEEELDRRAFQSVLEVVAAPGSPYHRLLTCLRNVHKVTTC
An asterisk follows results filed as active; ! = not confirmed by another sample. A selection: hits, their analogues and other compounds. The true share with any hit is near 3.5%. No stated cut-off is given here; in the data, active means inhibition above about 50%; inactive means the rest.

What do the screens show for `Cc1ccc(-c2cncnc2N)cc1`?
Pf apPOL inh: -8

What do the screens show for `Oc1ccccc1-c1cc(-c2ccccc2)n[nH]1`?
Pf apPOL inh: -248; mHTT CaM bind: 35

What do the screens show for `Cc1ccc(C(=O)N2CCC(CCNS(=O)(=O)c3cccc(C)c3)CC2)cc1`?
Pf apPOL inh: 1; mHTT CaM bind: 44

What do the screens show for `COc1ccc(C=C2Oc3c(CN4CCOCC4)c(O)cc(C)c3C2=O)c(OC)c1OC`?
Pf apPOL inh: -11; mHTT CaM bind: 39

How did CCOc1cc(/C=C2/SC(=Nc3cccc(C(=O)O)c3)NC2=O)ccc1OC do in these assays?
Pf apPOL inh: -4; mHTT CaM bind: 51*

What do the screens show for `O=C(CC1COc2ccccc2NC1=O)Nc1cccc2c1CCCC2` (stereo not drawn)?
Pf apPOL inh: 1; mHTT CaM bind: -4

What do the screens show for `CCOc1ccc(NC(=O)N2CCCC(c3cccc(C(=O)N4CCCC4)c3)C2)cc1` (stereo not drawn)?
Pf apPOL inh: -5; mHTT CaM bind: 14

How did CCN1CCc2c(sc(N)c2C#N)C1 do in these assays?
Pf apPOL inh: -22; mHTT CaM bind: 7

Results for CCOc1ccc(-c2csc(=Nc3ccccc3)n2CCN2CCOCC2)cc1 ?
Pf apPOL inh: -3; mHTT CaM bind: 22

What do the screens show for `COc1cc(OC)c2c(-c3ccccc3)cc(=O)oc2c1C(CC(=O)N1CCOCC1)c1ccc(N(C)C)cc1` (stereo not drawn)?
Pf apPOL inh: -4; mHTT CaM bind: 66*

Results for O=C1CCSCC(C(=O)N2CCN(C3CCCCC3)CC2)N1 (stereo not drawn) ?
Pf apPOL inh: -4; mHTT CaM bind: -5

Results for Cc1ccccc1-c1ccc2oc(C3CCCN3S(C)(=O)=O)nc2c1 (stereo not drawn) ?
Pf apPOL inh: -4; mHTT CaM bind: 90*

Results for COc1ccc(NC(=O)c2cc3c(s2)CN(C2CC2)C3)c(C)c1 ?
Pf apPOL inh: 4; mHTT CaM bind: 15

What do the screens show for `Cc1cc(Cl)c(OCCCN2CCOCC2)c(Br)c1`?
Pf apPOL inh: -5; mHTT CaM bind: -3

Results for COc1ccc(-c2ccc(CN3C(C(C)C)C(=O)N(Cc4cn(Cc5ccco5)nn4)CCS3(=O)=O)cc2)cn1 (stereo not drawn) ?
Pf apPOL inh: -27; mHTT CaM bind: 38

Results for CC(C)n1cc2cc(C(=O)N3CCN(Cc4ccc5c(c4)OCO5)CC3)sc2c1 ?
Pf apPOL inh: -10; mHTT CaM bind: 65*

What do the screens show for `O=C1c2ccccc2C(=O)c2c1oc1c3c(ccc21)OCN(CCc1ccccc1)C3`?
Pf apPOL inh: -4; mHTT CaM bind: 61*

What do the screens show for `CNC(=O)CSc1ncc(-c2ccc(Br)cc2)n1Cc1ccccc1`?
Pf apPOL inh: -8; mHTT CaM bind: 69*

Results for COC(=O)NCCC(O)C(C)(C)C (stereo not drawn) ?
Pf apPOL inh: -2; mHTT CaM bind: -3

How did O=C(C1CCN(CC2CC=CCC2)CC1)N1CCCC1 (stereo not drawn) do in these assays?
Pf apPOL inh: -3; mHTT CaM bind: 2

What do the screens show for `CC(C)(C)c1ccc(C(=O)N2N=C(c3ccc([N+](=O)[O-])cc3)CC2(O)C(F)(F)F)cc1` (stereo not drawn)?
Pf apPOL inh: 1; mHTT CaM bind: 41

What do the screens show for `CC(C)Cc1nc(SCC(=O)Nc2ccccc2)n[nH]1`?
Pf apPOL inh: 2; mHTT CaM bind: -4

What do the screens show for `CCOc1cc2c(c([N+](=O)[O-])c1)NC(c1ccc(Cl)cc1)C1CC=CC21` (stereo not drawn)?
Pf apPOL inh: -1; mHTT CaM bind: 41

What do the screens show for `O=C(CC1CCCC1)N1CCC(O)(c2ccccc2)C(N2CCCC2)C1` (stereo not drawn)?
Pf apPOL inh: 1; mHTT CaM bind: 77*

Results for Nc1cc(=O)[nH]c(SCCOc2ccc(Cl)cc2)n1 ?
Pf apPOL inh: -10; mHTT CaM bind: 100*

Results for CCN(CCNC(=O)c1ccc2[nH]c3c(c2c1)CN(C(C)=O)CC3)c1ccccc1 ?
Pf apPOL inh: -4; mHTT CaM bind: 68*

Results for CC(C)C(=O)Nc1c2c(nn1-c1ccc(Oc3ccccc3)cc1)CSC2 ?
Pf apPOL inh: 5; mHTT CaM bind: 65*

How did Cc1ccc(/C=C2/N=C(c3ccco3)OC2=O)cc1 do in these assays?
Pf apPOL inh: 0; mHTT CaM bind: 39

How did O=C1NC(c2ccccc2F)Nc2sc3c(c21)CCCC3 (stereo not drawn) do in these assays?
Pf apPOL inh: -2; mHTT CaM bind: 0

How did CCc1ccccc1NC(=O)N1CCOc2ccc(C)cc21 do in these assays?
Pf apPOL inh: -8; mHTT CaM bind: -1

What do the screens show for `Oc1ccc(-c2csc(-c3ccccc3)n2)cc1O`?
Pf apPOL inh: 0; mHTT CaM bind: 26

Results for CCc1nn(-c2ccc(Cl)c(Cl)c2)c(CC)c1C(=O)N1CCN(CC)CC1 ?
Pf apPOL inh: -10; mHTT CaM bind: 66*

What do the screens show for `COc1ccc(-c2csc(=Nc3ccc(F)cc3)n2CCO)cc1F`?
Pf apPOL inh: -2; mHTT CaM bind: 53*

Results for Cn1c(=O)c([N+](=O)[O-])c(N2CCOCC2)c2ccccc21 ?
Pf apPOL inh: 1; mHTT CaM bind: -3

Results for O=C(Nc1cnc2ccccc2c1)c1cc2nc(-c3cccs3)cc(C(F)(F)F)n2n1 ?
Pf apPOL inh: 2; mHTT CaM bind: -4

What do the screens show for `CC(C)C(=O)NC(c1ccccc1)c1ccc2cccnc2c1O` (stereo not drawn)?
Pf apPOL inh: -8; mHTT CaM bind: 100*

Results for O=C1OC(c2ccc3c(c2)OCO3)=N/C1=C\c1ccc([N+](=O)[O-])cc1 ?
Pf apPOL inh: 12; mHTT CaM bind: -2

How did O=S(=O)(Nc1nonc1NS(=O)(=O)c1ccc(F)cc1)c1ccc(F)cc1 do in these assays?
Pf apPOL inh: -6; mHTT CaM bind: 3

What do the screens show for `COc1cccc2c(Nc3ccccc3C)cc(C(=O)N3CCSCC3)nc12`?
Pf apPOL inh: -1; mHTT CaM bind: 11

Results for COc1ccc(NC(=O)C2CCCCC2)c2ccccc12 ?
Pf apPOL inh: -3; mHTT CaM bind: -13

Results for COc1ccc(CNC(=O)Nc2ccc(CC(=O)N(C)C)cc2)cc1 ?
Pf apPOL inh: -7; mHTT CaM bind: -7

How did Cc1nn(C)c2c(=O)n(-c3ccccc3)c(CSCc3ccccc3)nc12 do in these assays?
Pf apPOL inh: -2; mHTT CaM bind: 2

How did CCSc1ccccc1C(=O)Nc1cccc2ccc(-n3ccnc3)nc12 do in these assays?
Pf apPOL inh: -3; mHTT CaM bind: 82*

Results for CCCC(C)NC(=O)c1ccc(NC(C)=O)cc1 (stereo not drawn) ?
Pf apPOL inh: -4; mHTT CaM bind: -3

Results for CCc1ccc(CNC(=O)c2csc(-c3ccncc3)n2)cc1 ?
Pf apPOL inh: -14; mHTT CaM bind: -11

What do the screens show for `CCNC(=O)N1CCC(c2nc(CCNC(=O)C(C)C)cs2)CC1`?
Pf apPOL inh: -1; mHTT CaM bind: 3

How did N#CC1=C(N)Oc2n[nH]c(-c3cccs3)c2C1c1ccc([N+](=O)[O-])s1 (stereo not drawn) do in these assays?
Pf apPOL inh: -1; mHTT CaM bind: 55*

What do the screens show for `COc1ccc(N=C2NC(=O)CC(C(=O)Nc3cc(C(F)(F)F)ccc3Cl)S2)cc1` (stereo not drawn)?
Pf apPOL inh: -11; mHTT CaM bind: 78*

Results for COC(=O)C=c1sc(=C(C#N)C(=O)N2CCOCC2)n(-c2ccccc2)c1=O ?
Pf apPOL inh: -4; mHTT CaM bind: -1
